High-throughput results: PubChem, several laboratories
esBAF inh – Bmi1 luciferase reporter increase in mESCs, primary screen, esBAF inhibitor project, mouse ES cells, Bmi1 luciferase knock-in, single point | 24 h; 100% = twice the neutral-well signal | reporter increase, % at 12.5 µM | 350,000 tested, 2% active | AID 602393, 2012; in the data active means activation above about 40%; inconclusive means no clear call, values can overlap the other calls;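 further: 0% = median of the plate's neutral control wells and 100% = double that signal; a rise in the Bmi1 reporter signal indicates esBAF inhibition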
Wnt bcat act – Wnt/beta-catenin pathway activators, primary screen, cell-based, plate reader, single point. activation, % at 9.35 µM. Wnt/beta-catenin reporter cell assay, activator. 300,000 tested, 1.2% active; in the data active means activation above about 30%, passing the limit was not always enough; inconclusive means no clear call, values can overlap the other calls;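 further: 0% = neutral control wells and 100% = positive control wells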
SMARCA2 act – SMARCA2 (BRM) function activators, primary screen, cell-based, luminescence, high throughput. MG213 cells, MMTV-luciferase reporter, dexamethasone, overnight. activation, % at 9.1 µM. 370,000 tested, 1% active; in the data active means activation above about 7.8%;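 further: 0% = vehicle wells and 100% = reference activator wells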
FGF22 binding – binders of human FGF22 protein, primary screen, FGF22 synaptogenesis inhibitor project, biophysical, thermal shift, single point; Fibroblast growth factor 22 (Homo sapiens), Q9HCT0; recombinant FGF22 thermal shift, SYPRO orange fluorescence; percent of sucrose octasulfate shift, DMSO zero; activity (Tm shift, normalised), % at 9.99 µM; 340,000 tested, 1.5% active; AID 651658, 2012;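 active means mean Tm shift, scaled 0 neutral to 100 positive control, at about 1.3% or above, every replicate too, limit read from the data; inconclusive means no clear call, values can overlap the other calls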
MLL AF4-AF9 inh – inhibitors of AF4 peptide binding to AF9, primary screen, biochemical, AlphaScreen, biotin-AF4 peptide, FLAG-AF9, single point. Protein AF-9 (Homo sapiens), P42568. inhibition, % at 10 µM. 350,000 tested, 0.47% active. AID 651704, 2012;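 active means every replicate reaching a set inhibition limit, whatever the replicate mean, cut at about 25% in these data; inconclusive means mean inhibition reaches that limit but some replicates miss it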;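 further: 0% = plate neutral control median and 100% = total signal loss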
Target sequence (P42568 whole entry, looked up): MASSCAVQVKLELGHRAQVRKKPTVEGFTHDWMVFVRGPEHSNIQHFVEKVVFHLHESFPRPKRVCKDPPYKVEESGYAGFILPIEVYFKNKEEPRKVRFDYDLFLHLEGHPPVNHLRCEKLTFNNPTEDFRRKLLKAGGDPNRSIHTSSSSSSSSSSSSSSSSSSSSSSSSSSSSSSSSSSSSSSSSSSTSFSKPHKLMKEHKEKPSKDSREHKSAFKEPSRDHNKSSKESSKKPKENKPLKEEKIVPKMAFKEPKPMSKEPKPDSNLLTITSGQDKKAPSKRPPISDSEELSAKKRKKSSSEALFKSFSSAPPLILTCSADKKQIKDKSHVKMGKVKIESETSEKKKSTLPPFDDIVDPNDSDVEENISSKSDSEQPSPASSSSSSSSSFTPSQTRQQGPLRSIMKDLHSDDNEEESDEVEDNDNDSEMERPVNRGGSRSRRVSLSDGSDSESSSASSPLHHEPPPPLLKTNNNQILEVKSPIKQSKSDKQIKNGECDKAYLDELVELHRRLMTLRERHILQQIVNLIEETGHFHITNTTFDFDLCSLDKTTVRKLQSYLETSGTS
MITF act – activators of MITF-driven TRPM1 promoter reporter, primary screen, cell-based, SK-MEL-5, luciferase, single point; 300,000 tested, 0.75% active; SK-MEL-5 TRPM1-promoter luciferase, 24 h; % of positive control, neutral wells = 0; activation, % at 12.5 µM; AID 588334, 2011;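 active means mean activation of at least 80% with every replicate also reaching 80%; inconclusive means mean reaches 80% but some replicate falls short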;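 further: 0% = neutral control wells and 100% = parthenolide positive control wells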
Active calls of the source: *; ? = inconclusive; . = no result given. Most compounds without a hit are left out; they make up all but 4.3% or so of the library.

SMILES | esBAF inh | Wnt bcat act | SMARCA2 act | FGF22 binding | MLL AF4-AF9 inh | MITF act
CCOC(=O)c1c2ccc(OCC(=O)NN)cc2n2ccccc12 | . | 0 | -1 | 43* | -25 | 7
O=C1c2ccccc2NC(c2cccc([N+](=O)[O-])c2)N1CCc1ccccc1 (stereo unspecified) | 46* | 6 | 4 | 0 | 11 | 6
CO[C@H]1CC[C@H]2CCOc3c(C#N)cccc3C(=O)N(C)C[C@@H](OC)[C@H](C)C(=O)N(C)C[C@H]1O2 | 0 | . | . | 0 | 0 | .
CCN1/C(=c2/s/c(=C3/C(=O)N(c4ccccc4)N=C3C)n(CC)c2=O)C=Cc2ccccc21 | . | 4 | 0 | 0 | 4 | -7
CN(CCC#N)c1ccc(C=C(C#N)c2ccc(Br)cc2)cc1 | . | 0 | -2 | 44* | -5 | .
COc1ccc(CN(C)C[C@@H]2OCCCC[C@@H](C)Oc3ccc(NS(=O)(=O)c4c(C)noc4C)cc3C(=O)N([C@@H](C)CO)C[C@H]2C)cc1 | -5 | . | . | 0 | . | .
CN(C)CCCN(C(=O)c1ccc2ccccc2c1)c1nc2cc3c(cc2s1)OCO3 | . | -1 | -3 | 0 | 33* | 23
COC(=O)C1=C(C)NC(=O)NC1c1ccco1 (stereo unspecified) | 1 | -5 | -3 | 43* | -1 | 0
Cc1ccccc1C(=O)NCC(=O)O | -4 | -3 | 3 | 43* | 0 | 6
O=c1c2ccccc2oc2ccc(NCCCn3ccnc3)cc12 | -59 | 34* | 5 | 0 | 3 | 43
CCN1[C@@H]2c3ccc(-c4ccc(OC)cc4)c(=O)n3C[C@@H]2[C@@H](CO)[C@@H]1C(=O)NC1CCC1 | 1 | . | . | 0 | 1 | .
C[C@@H]1CN([C@H](C)CO)C(=O)c2cc(NC(=O)Nc3ccc(C(F)(F)F)cc3)ccc2O[C@H]1CN(C)Cc1ccc(C(=O)O)cc1 | -5 | . | . | 1 | -2 | .
Cc1cccc(NC(=O)c2cccnc2)c1C | 1 | -2 | 0 | 0 | 1 | 7
O=C(O)CSc1ccc2ccccc2n1 | -1 | . | 1 | . | . | -2
CN1CCN(C(=O)C[C@@H]2CC[C@H]3[C@@H](COC[C@@H](O)CN3Cc3cccc(F)c3)O2)CC1 | -1 | . | . | 0 | 0 | .
C[C@H]1CN([C@@H](C)CO)C(=O)c2cc(NS(=O)(=O)c3ccc(Cl)cc3)ccc2O[C@H]1CN(C)C(=O)Nc1ccc2c(c1)OCO2 | 2 | . | . | -1 | 3 | .
N#Cc1c(/N=C/c2cc(Br)cs2)sc2c1CCC2 | 78* | . | 1 | . | . | 57
CN(C)C(=O)c1ccc(-c2ccccc2[C@H]2[C@H](C#N)N(C(=O)C3CC3)[C@H]2CO)cc1 | . | . | . | . | -2 | .
CCCc1ccc(OCc2ccc(C(=O)N3CCN(c4ccccn4)CC3)o2)c(OC)c1 | 45* | . | 2 | . | . | 16
COc1ccccc1S(=O)(=O)N[C@@H]1C=C[C@H](CC(=O)NCc2cccc(F)c2)O[C@@H]1CO | 4 | . | . | . | -3 | .
O=C(O)CC(=O)Nc1ccccc1 | 1 | . | 1 | . | . | -7
Cc1ccccc1C(=O)Nc1cccc(-c2ccc(N3CCOCC3)nn2)c1 | 60* | 30 | 2 | 0 | -2 | 52
O=C(O)CCCC(=O)Nc1cccc([N+](=O)[O-])c1 | . | 0 | -1 | 43* | -2 | 4
COc1cc(-c2cc(=O)c3c(O)cc(O)cc3o2)ccc1O | 32 | . | . | . | . | .
CCOC(=O)N1CCN(c2ccc(C(=O)c3ccccc3)cc2F)CC1 | 56* | . | 2 | . | . | 18
SMILES | esBAF inh | Wnt bcat act | SMARCA2 act | FGF22 binding | MLL AF4-AF9 inh | MITF act
O=C(Nc1ccc2nc(-c3ccc(Br)o3)[nH]c2c1)c1cccs1 | 49* | . | 3 | . | . | 48
NS(=O)(=O)c1ccc(CCNC(=O)c2cc(-c3ccco3)nc3ccccc23)cc1 | 3 | 0 | 7 | 6.2* | -8 | 15
Cc1nn(-c2ccccc2)c(C)c1C(=O)OC(C)C(=O)Nc1ccc(C(N)=O)cc1 (stereo unspecified) | . | -6 | 2 | 43* | 3 | -8
O=C(c1ccc([N+](=O)[O-])cc1[N+](=O)[O-])N1CCc2ccccc21 | 5 | 1 | -2 | 0 | -2 | .
C[C@@H]1CN([C@@H](C)CO)C(=O)c2c(c3ccccc3n2C)-c2ccccc2CO[C@@H]1CN(C)C(=O)Nc1cccc(F)c1 | 0 | . | . | 0 | 1 | .
COc1ccccc1N1CCN(C(=O)c2cc(-c3ccccc3)on2)CC1 | 10 | 0 | -2 | 0 | 6 | 10
Cn1c(SCc2ccccc2)nnc1-c1c[nH]c2ccccc12 | 81* | 23 | 2 | 0 | 5 | .
CCN1CCCC(NC(=O)c2scc3c2CCCC3)C1 (stereo unspecified) | -5 | -1 | -3 | 0 | 47* | .
N#Cc1cccc(-c2ccc([C@@H]3[C@@H](CO)N4CCCCN(C(=O)Nc5ccccc5)C[C@@H]34)cc2)c1 | . | . | . | 0 | -3 | .
O=[N+]([O-])c1ccc(OCCCOc2cccc3cccnc23)cc1 | 4 | 0 | 1 | 0 | 2 | 15
COCCNC(=O)NC(=O)CN1CCN(C(c2ccccc2)c2ccccc2)CC1 | . | -4 | 3 | 43* | 0 | -5
O=C(Nc1cccc(F)c1)c1ccc2c(c1)OCO2 | 78* | . | 1 | . | . | 51
COc1ccc(C2CC(c3ccncc3)=NN2c2ccc(S(N)(=O)=O)cc2)cc1 (stereo unspecified) | 83* | 1 | 0 | . | -21 | 44
Nc1cc(Nc2ccc(Br)cc2)nc(N)n1 | . | 39* | 3 | 0 | . | ?
C[C@@H]1CN([C@@H](C)CO)C(=O)Cc2cc(NC(=O)Nc3ccc(C(F)(F)F)cc3)ccc2O[C@H]1CN(C)S(C)(=O)=O | -4 | . | . | -1 | 2 | .
Cc1ccc(C(=O)Oc2cccc(-n3cnnn3)c2)cc1 | . | 6 | 2 | 0 | -4 | 112*
COc1ccc2nc3ccccc3nc2c1 | 42* | -2 | 6 | 0 | 2 | 93*
Cc1ccc(NC(=O)NNC(=O)c2cc3ccccc3cc2O)cc1C | -4 | -1 | -1 | 1 | 0 | 0
Cc1c(C(=O)N2CCc3ccccc32)oc2c1C(=O)CC(C)(C)C2 | 53* | -2 | 5 | . | . | ?
CC(C)(C)c1ccc(OCc2ccc(C(=O)NN)o2)cc1 | . | -1 | 5 | 0 | -1 | 58
C[C@@H]1CN([C@H](C)CO)C(=O)Cc2cc(NC(=O)Nc3ccc4c(c3)OCO4)ccc2O[C@@H]1CN(C)CC1CCCCC1 | 2 | . | . | -1 | 7 | .
O=C(Nc1cccc(-c2ccc(N3CCCCC3)nn2)c1)c1ccc(Br)o1 | -8 | ? | 7.9* | 0 | -1 | 45
